Assay results from PubChem BioAssay (Tox21).
“And” between values parts separate entries of the source, which are not always exact repeats. Identical values can stand only once. Records with an inconclusive call do not appear. The source made the active and inactive calls. Unless noted, the call rests on the fitted dose curve; in most records, active means well fitted curve in the direction sought with a large enough effect in the repeat runs; inconclusive means weak or mixed curves; inactive means no such curve, though single readings can be large; an effect the other way counts as inactive or inconclusive.

Tests used:
[1] = qHTS assay for small molecule agonists of the p53 signaling pathway (AID 651631; calls by dose curve; further: nearly all actives have a fitted effect of over 15% in size)
Outline: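 We treat p53RE-bla HCT-116 cells with compounds for 16 h at 37 °C, add LiveBLAzer B/G FRET substrate for 2 h at room temperature, and measure fluorescence intensity.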

[2] = qHTS assay for small molecule agonists of the p53 signaling pathway - cell viability (AID 651633; calls by dose curve; further: nearly all actives have a fitted effect of over 30% in size; further: potency means the concentration at half of the fitted maximal effect;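 on activity change, negative = cytotoxicity: p53RE-bla HCT reporter cells with a stable beta-lactamase p53 reporter; series mostly up to about 83 µM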)
Outline: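 Viability counter-read: CellTiter-Glo luminescence (30 min, room temperature) in the same p53RE-bla plates. These plates had been exposed to compounds for 16 h at 37 C.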

[3] = qHTS assay for small molecules that induce genotoxicity in human embryonic kidney cells expressing luciferase-tagged ATAD5 - cell viability (AID 651634; calls by dose curve; further: nearly all actives have a fitted effect of over 25% in size)
Outline: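 Cytotoxicity counter-readout: after 15.5 hr compound treatment at 37C, live-cell protease activity in ATAD5-luciferase HEK293T cells measured by CellTiter-Fluor fluorescence, 30 min development at 37C.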

[4] = qHTS assay for small molecule disruptors of the mitochondrial membrane potential - cell viability (AID 720634; calls by dose curve;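 further: human HepG2 liver cancer cells; series mostly up to about 83 µM; nearly all actives have a fitted effect of over 20% in size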)
Outline: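 Cytotoxicity was quantified from ATP content by CellTiter-Glo luminescence in the same wells as the MMP dye read-out. HepG2 (2,000 cells/well) were plated overnight and exposed to compounds for 1 hr at 37 C.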

[5] = qHTS assay for small molecule disruptors of the mitochondrial membrane potential (AID 720635); further: potency means the concentration at half of the fitted maximal effect
Outline: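 Mitochondrial membrane potential tracked with Mito-MPS dye, red aggregates (ex 540/em 590 nm) against green monomers (ex 490/em 535 nm). Compound treatment 1 hr at 37C, dye 30 min in HepG2.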

[6] = qHTS assay to test for compound auto fluorescence at 590 nm (red) in HepG2 cells (AID 720674)
Outline: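 We screened compounds on adherent HepG2 cells, incubating them for an hour at 37 C in 5% CO2 before reading emission at 590 nm under 540 nm excitation; values reflect equivalence to Rose Bengal sodium fluorescence.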

[7] = qHTS assay to test for compound auto fluorescence at 535 nm (green) in HepG2 cells (AID 720675)
[8] = qHTS assay to test for compound auto fluorescence at 460 nm (blue) in HEK293 cells (AID 720678)
Outline: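 Cells were seeded and left to adhere for 4-5 hr at 37C. Compounds were then pin-transferred. After an overnight incubation at 37C under 5% CO2, intrinsic fluorescence at 405/460 nm was measured and referenced to triamterene.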

[9] = qHTS assay to test for compound auto fluorescence at 590 nm (red) in HEK293 cells (AID 720679)
Outline: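 Each well held 2,000 HEK293 cells in medium containing 10% dialyzed FBS. Following 4-5 hr attachment at 37C, 23 nL test compound or DMSO was added; plates sat overnight, and red fluorescence (540/590nm) was recorded.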

[10] = qHTS assay to test for compound auto fluorescence at 460 nm (blue) in HEK293 cell free culture (AID 720681)
Outline: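 Blue fluorescence (Ex 405/Em 460 nm, triamterene-equivalent) was read immediately after pin transfer of compound or DMSO into medium (DMEM, 10% FBS) without cells.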

[11] = qHTS assay to test for compound auto fluorescence at 535 nm (green) in HEK293 cell free culture (AID 720682)
Outline: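 Green-channel intensity (Ex/Em 485/535 nm) was recorded from compound-treated wells containing only DMEM with 10% FBS. Fluorescein provided the equivalency standard.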

[12] = qHTS assay to test for compound auto fluorescence at 590 nm (red) in HEK293 cell free culture (AID 720683)
Outline: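 Red-channel autofluorescence of compounds in culture medium (DMEM, 10% FBS), no cells, measured at 540/590 nm. Rose Bengal sodium is the reference fluorophore for equivalence.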

[13] = qHTS assay to test for compound auto fluorescence at 590 nm (red) in HepG2 cell free culture (AID 720684)
Outline: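 No cells present: MEM + 10% FBS only. Compound pinned in, red label read (540/590 nm). Activity = fluorescence equivalent to Rose Bengal sodium.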

[14] = qHTS assay to test for compound auto fluorescence at 460 nm (blue) in HepG2 cell free culture (AID 720685)
Outline: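 Cell-free plates of MEM plus 10% FBS received 23 nL compound or DMSO vehicle; blue-channel (405/460 nm) intensity scored against triamterene as reference fluorophore.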

[15] = qHTS assay to test for compound auto fluorescence at 535 nm (green) in HepG2 cell free culture (AID 720686)
[16] = qHTS assay to test for compound auto fluorescence at 460 nm (blue) in HepG2 cells (AID 720687)
Outline: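 Blue-channel autofluorescence (Ex/Em 405/460 nm, triamterene-equivalent) was measured after 1 hr compound exposure at 37 C, 5% CO2. Cells were HepG2, plated overnight at 37 C in MEM plus 10% FBS.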

[17] = target: Glucocorticoid receptor (Homo sapiens) (UniProt P04150); assay: qHTS assay to identify small molecule agonists of the glucocorticoid receptor (GR) signaling pathway (AID 720691; active means well fitted activation curve with a large enough effect in the signal ratio in the repeat runs, not every such curve was filed as active; the % refers to the signal ratio)
Sequence of Glucocorticoid receptor (Homo sapiens) (P04150 whole entry, looked up): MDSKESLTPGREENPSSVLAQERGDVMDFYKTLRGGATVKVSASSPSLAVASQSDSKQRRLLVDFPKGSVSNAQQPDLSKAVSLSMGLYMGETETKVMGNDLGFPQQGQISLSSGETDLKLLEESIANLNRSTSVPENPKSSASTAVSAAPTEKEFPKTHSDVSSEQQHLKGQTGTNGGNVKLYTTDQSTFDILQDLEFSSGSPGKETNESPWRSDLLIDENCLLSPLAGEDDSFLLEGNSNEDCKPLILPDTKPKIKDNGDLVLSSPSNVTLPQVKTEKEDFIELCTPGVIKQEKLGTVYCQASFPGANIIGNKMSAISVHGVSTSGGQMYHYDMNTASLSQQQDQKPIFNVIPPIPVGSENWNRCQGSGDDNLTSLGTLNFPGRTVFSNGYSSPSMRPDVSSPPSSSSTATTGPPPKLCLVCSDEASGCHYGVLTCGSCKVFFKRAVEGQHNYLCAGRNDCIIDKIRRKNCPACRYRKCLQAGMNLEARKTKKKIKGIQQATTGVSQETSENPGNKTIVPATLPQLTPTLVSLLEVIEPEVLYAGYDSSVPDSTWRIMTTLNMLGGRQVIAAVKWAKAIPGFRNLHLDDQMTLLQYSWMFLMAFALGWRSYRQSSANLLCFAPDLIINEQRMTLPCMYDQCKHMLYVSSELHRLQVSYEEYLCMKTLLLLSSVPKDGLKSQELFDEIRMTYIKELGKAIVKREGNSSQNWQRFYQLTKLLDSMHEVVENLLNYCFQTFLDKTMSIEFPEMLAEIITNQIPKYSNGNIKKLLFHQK
Outline: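 Agonist-mode qHTS in HeLa cells stably expressing a glucocorticoid-response-element beta-lactamase reporter. Fluorescence intensity read with FRET substrate (2 h, room temperature) after 18 h compound treatment at 37 C.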

[18] = target: Glucocorticoid receptor (Homo sapiens) (UniProt P04150); assay: qHTS assay to identify small molecule antagonists of the glucocorticoid receptor (GR) signaling pathway (AID 720692; active means well fitted inhibition curve with a large enough effect in the signal ratio in the repeat runs, not every such curve was filed as active; the % refers to the signal ratio)
Outline: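 Inhibition of dexamethasone-driven (5 nM final) beta-lactamase expression was measured in GRE-reporter HeLa cells over 18 h at 37C. Fluorescence was read after 2 h with the B/G FRET substrate at room temperature.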

[19] = qHTS assay for small molecules that induce genotoxicity in human embryonic kidney cells expressing luciferase-tagged ATAD5 (AID 651632); further: nearly all actives have a fitted effect of over 15% in size
Outline: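 A rise in luciferase signal from ATAD5-tagged HEK293T cells marks genetic stress. Cells were exposed to compounds for 16 hr at 37C, 5% CO2, then luciferase was quantified after a 30 min room-temperature incubation with Amplite.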

[20] = qHTS assay to test for compound auto fluorescence at 535 nm (green) in HEK293 cells (AID 720680)
On the % scale 0 is the no-effect control and ±100 the full control effect.

COC(=O)c1ccc(CBr)cc1
inactive: Potency [1] | Potency [2] | Potency [3] | Potency [4] | Potency [5] | outcome [6] | outcome [7] | outcome [8] | outcome [9] | outcome [10] | outcome [11] | outcome [12] | outcome [13] | outcome [14] | outcome [15] | outcome [16] | Potency [17] | Potency [18]

ClC1=C(Cl)C2(Cl)C(CBr)CC1(Cl)C2(Cl)Cl (centres undefined)
active: Potency [2] 26.6 µM and 61.1 µM | Potency [5] 27.3 µM
inactive: outcome [19] | Potency [3] | Potency [4] | outcome [6] | outcome [7] | outcome [8] | outcome [9] | outcome [20] | outcome [10] | outcome [11] | outcome [12] | outcome [14] | outcome [15] | outcome [16] | Potency [17] | Potency [18]

CCCCS(=O)(=O)Cl
inactive: Potency [1] | outcome [19] | Potency [2] | Potency [4] | Potency [5] | outcome [6] | outcome [7] | outcome [8] | outcome [9] | outcome [10] | outcome [11] | outcome [12] | outcome [13] | outcome [14] | outcome [15] | outcome [16]

CCNc1nc(NCC)nc(SC)n1
inactive: Potency [1] | outcome [19] | Potency [2] | Potency [4] | Potency [5] | outcome [6] | outcome [7] | outcome [8] | outcome [9] | outcome [10] | outcome [11] | outcome [12] | outcome [13] | outcome [14] | outcome [16] | Potency [18]

Clc1cc2c(cc1Cl)Oc1cc(Cl)c(Cl)cc1O2
inactive: activation [1] -5.64% [at 0.337 µM] | activation [19] 0.775% [at 0.33 µM] | activity change, negative = cytotoxicity [2] -8.49% [at 0.33 µM] | activity change, negative = cytotoxicity [4] 5.89% [at 0.33 µM] | fluorescence, relative to Rose Bengal [6] -0.0382% [at 0.37 µM] | fluorescence, % of fluorescein control [7] -0.0272% [at 0.37 µM] | fluorescence, % of triamterene [8] -0.0407% [at 0.37 µM] | fluorescence, % of fluorescent control [9] 0.175% [at 0.37 µM] | fluorescence, % of fluorescein [20] 0.0035% [at 0.37 µM] | fluorescence, % of fluorescent control [10] -0.0164% [at 0.37 µM] | fluorescence, % of fluorescent control [12] 0.0291% [at 0.37 µM] | fluorescence, % of fluorescent control [14] -0.0614% [at 0.37 µM] | fluorescence, % of fluorescein control [15] -0.0284% [at 0.37 µM] | fluorescence, % of fluorescent control [16] -0.0066% [at 0.37 µM] | activation [17] -3.18% [at 0.28 µM] | activity change, negative = inhibition [18] -20.7% [at 0.284 µM]

CCCN1CCC[C@@H]2Cc3nc(N)ncc3C[C@H]21
inactive: outcome [19] | Potency [2] | Potency [3] | Potency [4] | outcome [6] | outcome [7] | outcome [8] | outcome [9] | outcome [20] | outcome [10] | outcome [11] | outcome [12] | outcome [13] | outcome [14] | outcome [15] | outcome [16]

[O-][Br+2]([O-])O
inactive: Potency [1] | outcome [19] | Potency [2] | Potency [4] | outcome [6] | outcome [7] | outcome [8] | outcome [9] | outcome [10] | outcome [11] | outcome [12] | outcome [13] | outcome [14] | outcome [15] | outcome [16] | Potency [18]

CCOC(=O)Nc1cccc(OC(=O)Nc2ccccc2)c1
active: Potency [5] 9.69 µM
inactive: Potency [1] | outcome [19] | Potency [2] | outcome [6] | outcome [7] | outcome [8] | outcome [9] | outcome [20] | outcome [10] | outcome [11] | outcome [12] | outcome [13] | outcome [14] | outcome [15] | outcome [16] | Potency [17] | Potency [18]

CNC(=O)Oc1ccccc1C(C)C
inactive: Potency [1] | outcome [19] | Potency [2] | Potency [4] | outcome [6] | outcome [7] | outcome [8] | outcome [9] | outcome [20] | outcome [10] | outcome [12] | outcome [14] | outcome [15] | outcome [16] | Potency [17] | Potency [18]

COc1ccc2c(C(=O)c3ccc(Cl)cc3)c(C)n(CC(=O)O)c2c1
inactive: Potency [1] | outcome [19] | Potency [2] | Potency [4] | Potency [5] | outcome [6] | outcome [7] | outcome [8] | outcome [9] | outcome [10] | outcome [11] | outcome [12] | outcome [14] | outcome [15] | outcome [16] | Potency [18]

O=P(O)(O)CN(CP(=O)(O)O)CP(=O)(O)O
inactive: outcome [19] | Potency [2] | Potency [3] | Potency [4] | fluorescence, relative to Rose Bengal [6] -0.158% [at 18.6 µM] | fluorescence, % of fluorescein control [7] -0.0161% [at 18.6 µM] | fluorescence, % of triamterene [8] 0.0178% [at 18.6 µM] | fluorescence, % of fluorescent control [9] 0.149% [at 18.6 µM] | fluorescence, % of fluorescein [20] -0.175% [at 18.6 µM] | fluorescence, % of fluorescent control [10] -0.0261% [at 18.6 µM] | activity change [11] -0.0587% [at 18.6 µM] | fluorescence, % of fluorescent control [12] 0.0352% [at 18.6 µM] | fluorescence, % of Rose Bengal [13] -0.0485% [at 18.6 µM] | fluorescence, % of fluorescent control [14] -0.13% [at 18.6 µM] | fluorescence, % of fluorescein control [15] 0.0644% [at 18.6 µM] | fluorescence, % of fluorescent control [16] -0.044% [at 18.6 µM] | Potency [17] | Potency [18]

CCOC(=O)C(SP(=S)(OC)OC)c1ccccc1 (centres undefined)
inactive: Potency [1] | outcome [19] | Potency [2] | Potency [4] | outcome [6] | outcome [7] | outcome [8] | outcome [9] | outcome [20] | outcome [10] | outcome [12] | outcome [13] | outcome [14] | outcome [15] | outcome [16] | Potency [17]

O=C(NC(=O)c1c(F)cccc1F)Nc1cc(Cl)c(F)c(Cl)c1F
inactive: outcome [19] | Potency [2] | Potency [3] | Potency [4] | outcome [6] | outcome [7] | outcome [8] | outcome [9] | outcome [20] | outcome [10] | outcome [11] | outcome [12] | outcome [13] | outcome [14] | outcome [15] | outcome [16] | Potency [17]

CCOP(=S)(OCC)Oc1ccc(Cl)cc1Cl
inactive: Potency [1] | outcome [19] | Potency [2] | outcome [6] | outcome [7] | outcome [8] | outcome [9] | outcome [20] | outcome [10] | outcome [12] | outcome [13] | outcome [14] | outcome [15] | outcome [16] | Potency [17] | Potency [18]

COP(=O)(O)OC
inactive: Potency [1] | outcome [19] | Potency [2] | Potency [4] | Potency [5] | outcome [6] | outcome [7] | outcome [8] | outcome [9] | outcome [20] | outcome [10] | outcome [12] | outcome [13] | outcome [14] | outcome [16] | Potency [18]
